Experimental data taken from the supplement of paper PMC13380429.

Experiments:
[1] = test system: Vero E6 infected with SARS-CoV-2; assay: morphology score (similarity to uninfected cells); higher = more like uninfected cells; details: 24 h
[2] = test system: Vero E6 infected with SARS-CoV-2; assay: SARS-CoV-2 infection rate relative to infected DMSO; higher = more infection, active = 60 or less; details: 24 h

Row | Structure (SMILES) | morphology score [1] | SARS-CoV-2 infection rate [2]
1 | Cc1cc2sc(NC(=O)Cc3ccccc3)nc2cc1Cl (10 µM) | 0.407 | 76.5% (inactive)
2 | CN(C)c1ccccc1CN1CCCN(Cc2ccccc2N(C)C)C1c1ccncc1 (10 µM) | 0.576 | 42% (active)
3 | CCCCc1ccc2[nH]c(NC(=O)OC)nc2c1 [parbendazole] (10 µM) | -0.112 | 111% (inactive)
4 | CCC1(c2ccccc2)C(=O)N(COC)C(=O)N(COC)C1=O [eterobarb] (10 µM) | -0.0955 | 106% (inactive)
5 | CNC(=O)Oc1cccc2ccccc12 [carbaril] (10 µM) | 0.025 | 101% (inactive)
6 | CCOC(=O)[C@@]1(CCCCCCOc2ccc(Cl)cc2)CO1 [etomoxir] (10 µM) | -0.0546 | 109% (inactive)
7 | CN(CCCN1c2ccccc2CCc2ccccc21)CC(=O)c1ccc(Cl)cc1 [lofepramine] (10 µM) | -0.0945 | 114% (inactive)
8 | NS(=O)(=O)c1cccc2c1c([N+](=O)[O-])cc1nc(O)c(O)nc12 (10 µM) | -0.0523 | 104% (inactive)
9 | CNCC(O)c1ccc(O)c(O)c1 (racemic) [DL-Adrenaline] (10 µM) | 0.188 | 109% (inactive)
10 | C[C@H](Nc1ncnc2[nH]cnc12)c1nc2ccc(F)cc2c(=O)n1-c1ccccc1 [acalisib] (0.833333 µM) | -0.115 | 110% (inactive)
11 | C(#Cc1nc2ncccc2nc1OCCN1CCCC1)c1ccccc1 (0.833333 µM) | 0.0988 | 86% (inactive)
12 | Cc1[nH]cnc1-c1ccc(Cl)cc1 [lofemizole] (10 µM) | -0.0942 | 102% (inactive)
13 | CCCC(=O)N1CCCN(c2nc(N)c3cc(OC)c(OC)cc3n2)CC1 [bunazosin] (10 µM) | 0.0754 | 108% (inactive)
14 | CCC[C@@H]1CC2=CC(=O)CC[C@]2(C)[C@H]2CC[C@@]3(C)[C@@H](CC[C@@]3(O)CCC(=O)O)[C@H]12 (10 µM) | 0.105 | 104% (inactive)
15 | N[C@@H](Cc1cc(I)c(Oc2ccc(O)c(I)c2)c(I)c1)C(=O)O [liothyronine] (10 µM) | 0.106 | 108% (inactive)
16 | N=C(N)c1ccc(/N=N/Nc2ccc(C(=N)N)cc2)cc1 [diminazene-aceturate] (10 µM) | 0.318 | 86% (inactive)
17 | CNC(=O)c1ccc(N2C(=S)N(c3cnc(C#N)c(C(F)(F)F)c3)C(=O)C23CCC3)cc1F [apalutamide] (10 µM) | 0.0169 | 109% (inactive)
18 | Cc1cccc2c1CC[C@H](CN1CCC(c3c(Cl)cccc3Cl)CC1)C[C@@H]2O (0.833333 µM) | 0.134 | 98% (inactive)
19 | O=C(O)c1cc(=O)[nH]c(=O)[nH]1 [orotic-acid] (10 µM) | 0.104 | 104% (inactive)
20 | COc1ccc2c(c1)/C(=C/c1cnc[nH]1)C(=O)N2 (0.833333 µM) | -0.0607 | 109% (inactive)
21 | C=C1/C(=C\C=C2/CCC[C@]3(C)[C@@H]([C@H](C)CCCC(C)(C)O)CC[C@@H]23)C[C@@H](O)C[C@@H]1O [calcitriol] (10 µM) | 0.098 | 108% (inactive)

Row | Structure (SMILES) | morphology score [1] | SARS-CoV-2 infection rate [2]
22 | Oc1cc2c(c(Cl)c1O)CCNCC2c1ccccc1 (centres undefined) (10 µM) | 0.16 | 97.5% (inactive)
23 | CCCC[C@H]1C(=O)N(c2ccccc2)N(c2ccc(O)cc2)C1=O [oxyphenbutazone] (0.833333 µM) | 0.131 | 102% (inactive)
24 | Clc1cccc(-c2nnnn2Cc2cccnc2)c1Cl (10 µM) | 0.0426 | 99.5% (inactive)
25 | CC(=O)OCC(=O)[C@H]1CC[C@H]2[C@@H]3CC[C@H]4C[C@H](O)CC[C@]4(C)[C@H]3C(=O)C[C@]12C [alfadolone-acetate] (10 µM) | -0.231 | 116% (inactive)
26 | O=C(c1ccc(F)cc1)C1CCN(CCn2c(=S)[nH]c3ccccc3c2=O)CC1 [altanserin] (10 µM) | -0.0789 | 99% (inactive)
27 | COCCCN1CCC(NC(=O)c2cc(Cl)c(N)c3c2OCC3)CC1 [prucalopride] (10 µM) | 0.0302 | 109% (inactive)
28 | N=C(N)NC(=O)c1cnn(-c2cccc3ncccc23)c1C1CC1 [zoniporide] (10 µM) | 0.127 | 115% (inactive)
29 | CCOC(=O)CC(=O)N1CCSC1COc1ccccc1OC (centres undefined) [moguisteine] (10 µM) | 0.165 | 99.5% (inactive)
30 | Cc1c(Cl)c(C)[n+]([O-])c(Cl)c1-c1noc(-c2cc(O)c(O)c([N+](=O)[O-])c2)n1 [opicapone] (10 µM) | 0.125 | 102% (inactive)
31 | C[C@@H]1CC(=O)NN=C1c1ccc(NN=C(C#N)C#N)cc1 [levosimendan] (10 µM) | -0.109 | 117% (inactive)
32 | O=C(Nc1c(Cl)cncc1Cl)c1ccc(OC(F)F)c(OCC2CC2)c1 [roflumilast] (10 µM) | 0.202 | 97% (inactive)
33 | C[C@H](N)C(=O)N[C@@H](CCC(N)=O)C(=O)O [dipeptamin] (10 µM) | 0.00346 | 102% (inactive)
34 | NCCCC[C@H](NC(=O)[C@@H]1CCCN1C(=O)[C@@H]1CSSC[C@H](NC(=O)CNC(=O)CNC(=O)CN)C(=O)N[C@@H](Cc2ccc(O)cc2)C(=O)N[C@@H](Cc2ccccc2)C(=O)N[C@@H](CCC(N)=O)C(=O)N[C@@H](CC(N)=O)C(=O)N1)C(=O)NCC(N)=O [terlipressin] (10 µM) | 0.0361 | 112% (inactive)
35 | O=C([O-])c1ccccn1.O=C([O-])c1ccccn1.O=C([O-])c1ccccn1.[Cr+3] [chromium-picolinate] (10 µM) | -0.0147 | 112% (inactive)
36 | CN1CCN(S(=O)(=O)c2ccc(-c3cnc(N)c(C(=O)Nc4cccnc4)n3)cc2)CC1 (0.833333 µM) | 0.224 | 99% (inactive)
37 | CCC[C@H](NC(=O)/C(C#N)=C/c1cccc(Br)n1)c1ccccc1 (0.833333 µM) | 0.143 | 108% (inactive)
38 | O=C(O)C1=CCCN(CCON=C(c2ccccc2)c2ccccc2)C1 (10 µM) | 0.0245 | 95% (inactive)
39 | CC(=O)Nc1nnc(S(N)(=O)=O)s1 [acetazolamide] (10 µM) | 0.0392 | 85.5% (inactive)
40 | O=C(NC1CCN(CCc2c[nH]c3ccccc23)CC1)c1ccccc1 [indoramin] (10 µM) | 0.105 | 102% (inactive)
41 | CCOC(=O)C1=C(N)Oc2ccc(Br)cc2C1C(C#N)C(=O)OCC (centres undefined) (10 µM) | 0.0924 | 108% (inactive)
42 | CC(=O)Nc1ncc([N+](=O)[O-])s1 [nithiamide] (10 µM) | 0.0207 | 90% (inactive)

Row | Structure (SMILES) | morphology score [1] | SARS-CoV-2 infection rate [2]
43 | Cc1ccc(C(=O)NCCCCCC(=O)Nc2ccccc2N)cc1 (0.833333 µM) | -0.0541 | 120% (inactive)
44 | Cc1nc(NC(=O)N2CCC[C@H]2C(N)=O)sc1-c1ccnc(C(C)(C)C(F)(F)F)c1 [alpelisib] (10 µM) | 0.0577 | 113% (inactive)
45 | Cc1ccc(C)c(Oc2ccncc2C(=O)N2CCN(C3CC3)c3ccccc32)c1 (10 µM) | 0.133 | 108% (inactive)
46 | O=C(OC(C(F)(F)F)C(F)(F)F)N1CCN(Cc2cccc(Oc3ccccc3)c2)CC1 (10 µM) | -0.142 | 24.5% (active)
47 | CCC1=C[C@@H]2CN3CCc4c([nH]c5ccccc45)[C@@](C(=O)OC)(C2)[C@@H]13 [catharanthine] (10 µM) | 0.119 | 110% (inactive)
48 | C1CCC(NC2CCCCC2)CC1 [dicyclohexylamine] (10 µM) | -0.191 | 114% (inactive)
49 | CCN(CC)CCOC(=O)C1(c2ccccc2)CCCC1 [caramiphen] (10 µM) | 0.145 | 95.5% (inactive)
50 | Cc1cc(NC(=O)C(c2ccccc2)N2CCCc3ccccc32)no1 (centres undefined) (10 µM) | 0.018 | 92% (inactive)
51 | CN(C)C(=O)[C@H](O)[C@H](Cc1ccccc1)NC(=O)c1cc2cc(Cl)ccc2[nH]1 (10 µM) | 0.225 | 102% (inactive)
52 | Nc1nc(=O)c2c([nH]1)NCC(CNc1ccc(C(=O)N[C@@H](CCC(=O)O)C(=O)O)cc1)N2C=O (some centres undefined) [leucovorin] (10 µM) | -0.0198 | 89.8% (inactive)
53 | COc1ccc(Cl)c(Nc2ncnc3cc(OCC4CCN(C)CC4)c(OC)cc23)c1 (10 µM) | -0.108 | 114% (inactive)
54 | O=C(O)CCNc1cc(N2CCc3ccccc3CC2)nc(-c2ccccn2)n1 (10 µM) | 0.19 | 101% (inactive)
55 | O=C(O)[C@H](O)c1ccccc1 [mandelic-acid] (10 µM) | -0.0448 | 114% (inactive)
56 | O=C(O)CCCC[C@@H]1SC[C@@H]2NC(=O)N[C@@H]21 [biotin] (10 µM) | -0.0202 | 108% (inactive)
57 | CNC(=O)c1ccc(Nc2ncc(C(F)(F)F)c(NCc3nccnc3N(C)S(C)(=O)=O)n2)cc1 [defactinib] (0.833333 µM) | 0.0478 | 100% (inactive)
58 | CC(=C(CCO)SSCC1CCCO1)N(C=O)Cc1cnc(C)nc1N (stereo in doubt) [fursultiamine] (10 µM) | 0.0723 | 110% (inactive)
59 | CC(=O)[C@H]1CC[C@H]2[C@@H]3CC=C4C[C@@H](OC(=O)CCC(=O)O)CC[C@]4(C)[C@H]3CC[C@]12C [pregnenolone-succinate] (10 µM) | -0.0431 | 104% (inactive)
60 | O=C(CCCCCCCC(=O)NCCO)NCCO [adelmidrol] (10 µM) | -0.0406 | 105% (inactive)
61 | CCOC(=O)[C@H](Cc1ccc([N+](=O)[O-])cc1)NC(=O)c1ccccc1 (10 µM) | 0.37 | 84.5% (inactive)
62 | Cc1cc(C)c(N)c(C#Cc2cccc(F)c2)n1 (10 µM) | 0.221 | 97.5% (inactive)
